A selection: hits, their analogues and other compounds. The true share with any hit is near 13%.
HCMV inh: human cytomegalovirus inhibition; HFF cells, HCMV-luciferase reporter, 72 h; hits give low values; activity change, negative = inhibition, % at 57.5 µM; 410,000 compounds, 4.5% hits; AID 1259415; in the data active means activity change below about -60%; inconclusive means no clear call, values can overlap the other calls; inactive means above about -39%
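Two compound doses tested in HFFs infected with HCMV-luciferase, MOI 1 PFU/cell, 72 h at 37C. Lysate luminescence read with OneGlo; data normalized against buffer-only and 10uM Salinomycin inhibitor controls.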
Pf growth 48h: P. falciparum growth inhibition at 48 hours (one generation). P. falciparum luciferase growth in erythrocytes, 48 h. Potency, µM (titrated, usually from 28.7 µM), actives largely listed as inhibitors. 310,000 compounds, 5.9% hits. AID 504832
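Here the parasites carry a stable luciferase gene and grow inside erythrocytes in Albumax-based RPMI medium with compound for one erythrocytic cycle. Activity is scored as loss of luminescent signal.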
HCV inhibitor: HCV inhibition; Huh7.5.1 HCVcc-Cre infection, luciferase reporter, 44 h; Potency, µM (top dose mostly 41.8 µM), usual class: inhibitors; 340,000 compounds, 3.4% hits; AID 651820
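Reporter virus HCVcc-Cre (~0.5 moi) infects cells exposed to compound; seeding density 1,000 cells/well with 4 h settling beforehand. Luminescence, 15 sec read, taken 44 h post-infection following a 15 min RT substrate incubation.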
Pf growth 96h: P. falciparum growth inhibition at 96 hour, primary screen for plastid delayed-death inhibitors; P. falciparum luciferase reporter growth, 96 h; 320,000 compounds, 6.9% hits; Potency, µM (doses to about 28.7 µM), hits mostly inhibitors
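P. falciparum expressing integrated firefly luciferase, in erythrocytes at 2% hematocrit, 0.05% parasitemia, incubated with compounds 96 h at 37 C, 5% CO2. Growth inhibition read as loss of luminescence; two-generation exposure targets delayed-death apicoplast inhibitors.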
Hits are given with their value; n = inactive; u = inconclusive; x = no result shown; [ ] = remark or other dose. Unless noted, the call rests on the fitted dose curve; in most records, active means well fitted inhibition curve with a large enough effect; inconclusive means small, poorly fitted or top-dose-only effect, or another doubt; inactive means no such curve, though single readings can be large or run the other way.

SMILES | HCMV inh | Pf growth 48h | HCV inhibitor | Pf growth 96h
COc1ccc(NC(=O)CSc2nc(-c3ccccc3)[nH]c2-c2ccccc2)cc1OC | n | x | x | x
Cc1ccc2c(=O)c(C(=O)c3cccc(Cl)c3)cn(CC(=O)Nc3ccc4c(c3)OCCO4)c2n1 | n | x | x | x
CCCCC(=O)N[C@H]1CC[C@@]23CCCN2C(=O)CCC[C@H]3[C@H]1Cc1ccccc1 | n | x | x | x
CC(C)Cn1c(=O)c(-[n+]2ccccc2)c([O-])c2ccccc21 | n | n | n | 13µM
O=c1cc(-c2ccccc2)[nH]n1-c1nc2ccccc2[nH]1 | -84 | u | u | n
CCOc1ccc(OCC)c(NC(=O)CCc2nc3cccnc3n2-c2ccccc2)c1 | n | x | x | x
O=[N+]([O-])c1ccc(NC(=S)NCCc2ccc(Cl)cc2)cc1 | -107 | 2.3µM | u | 1.9µM
CC(C1CC1)N(Cc1ccccc1)C(=S)Nc1ccccc1Cl (configuration not stated) | n | u | u | 12µM
O=[N+]([O-])c1cnn(-c2nc(-c3cccs3)cc(C(F)(F)F)n2)c1 | -99 | 10µM | n | u
O=[N+]([O-])c1ccc(NC(=S)NCCc2ccccc2)cc1 | -96 | u | u | n
COc1ccc(-c2cc(C(F)(F)F)nc(S(C)(=O)=O)n2)cc1 | -105 | x | u | u
CCCNC(=O)c1ccc2c(c1)N=C(C)c1c(C)ccc(C)c1S2 | -102 | x | x | x
CC1CCN(C(=O)Cn2nnc(-c3cccs3)n2)CC1 | n | n | n | u
CCc1ccccc1NC(=O)c1ccc2c(O)c(S(=O)(=O)c3ccccc3)c(=O)[nH]c2c1 | n | x | x | x
CC(C)NS(=O)(=O)c1ccc(NC(=S)NC(=O)c2cccc([N+](=O)[O-])c2)cc1 | u | n | n | 13µM
COc1ccc(CNC(=O)c2ccc(NC(=O)N3CCSc4ncccc43)cc2)cc1OC | n | x | x | x
CC(=O)Nc1cccc(NC(=O)CSc2ccc(-c3ccco3)nn2)c1 | n | u | n | 9.28µM
Cc1cccc(N2CCN(C(=O)CCNS(=O)(=O)c3ccc4c(c3)oc(=O)n4C)CC2C)c1 (configuration not stated) | n | u | n | u
CCOC(=O)C1(N(CC)CC)Sc2cc(C)ccc2NC1=O (configuration not stated) | n | u | u | 5.9µM
CCOc1ccccc1NC(=O)CSc1nc2ccccc2nc1Cc1ccc(C)cc1 | n | x | x | x
Cc1ccc(NC(=O)COc2ccc(-c3nn(C)c(=O)c4ccccc34)cc2)c(C)c1 | n | x | x | x
C/C(=C\c1ccc(N)cc1)c1nc2ccccc2[nH]1 | n | n | n | n
CCCC(=O)c1ccc(OC(=O)c2c(-c3ccccc3Cl)noc2C)cc1 | n | x | x | x
CCN(CC)c1ccc(N=Cc2ccc([N+](=O)[O-])o2)cc1 | n | 1.65µM | 12.6µM | 2.94µM
Cc1nc([N+](=O)[O-])cn1CC(Cl)Cn1cc([N+](=O)[O-])nc1C | n | x | x | x
SMILES | HCMV inh | Pf growth 48h | HCV inhibitor | Pf growth 96h
CCOC(=O)c1cccc(NC(=O)NCc2ccc3c(c2)CCN3C(=O)CC)c1 | n | x | x | x
CN(Cc1cccc(Cl)c1Cl)C(=O)c1cccc(S(=O)(=O)N2CCN(Cc3ccccc3)CC2)c1 | n | u | x | u
Nc1nc(NC2CC2)c2ncn([C@H]3C=C[C@@H](CO)C3)c2n1 | x | n | x | n
Cc1ccc(Cn2ccc(=O)c(OCc3c(Cl)cccc3Cl)c2C)cc1 | n | x | u | 4.1µM
CCN(CC)S(=O)(=O)c1cccc(C(=O)OCc2cc(=O)n3nc(C)sc3n2)c1 | n | n | n | 5.2µM
COc1cc(CNCCc2ccccc2F)ccc1OCC(=O)N1CCCCC1 | n | n | n | 13.1µM
COc1ccc(C(=O)NCCNC(C)=O)cc1S(=O)(=O)NCc1ccc(Cl)cc1 | n | n | n | n
NC(=O)C1CCN(c2nc(-c3ccccc3)cs2)CC1 | x | n | x | u
COc1ccc2oc(=O)c(NC(=O)C3CCCCC3)cc2c1 | n | n | n | 13µM
Cc1cc(NC(=O)c2ccccc2)ncc1NC(=O)c1cccs1 | n | n | n | n
Cc1ccc(CN2C3CCCC2CC(NC(=O)c2ccc(F)cc2)C3)cc1 (configuration not stated) | n | 10µM | n | n
CCCCn1c(=O)c(-[n+]2ccccc2)c([O-])c2ccccc21 | -62 | x | n | n
Cc1ccc(C(=O)Nc2cccc(NC(=O)c3cccs3)c2)c(C)c1 | n | u | n | 11.7µM
Cn1cccc1/C=N\NC(=O)Cc1ccc(Br)c2ccccc12 | -79.9 | n | 10µM | n
CCOC(=O)C1=C(C)NC(=O)NC1c1c(OCC(=O)N2CCCCC2)ccc2ccccc12 (configuration not stated) | n | 11.7µM | n | n[5.75 µM]
CC(C)c1ccc(/C=C(\c2nc3ccccc3[nH]2)S(=O)(=O)c2ccccc2)cc1 | -101 | 5.9µM | 13µM | 2.3µM
COc1ccc(C(=O)NCCN(C)C)c2nc3ccccc3cc12 | -100 | x | u | x
COc1cc(/C=C(\C#N)c2nc3ccccc3c(=O)[nH]2)cc(OC)c1OC | n | x | x | x
CCNc1nc(SCC(=O)Nc2ccc(Cl)c(Cl)c2)nc(N(C)C)n1 | n | u | u | n
COc1cc(CNCCO)cc(Br)c1OCc1ccccc1Cl | n | u | u | 12µM
Cc1cccc2c1nc(-c1ccccc1)n1cnnc21 | -69 | n | n | n
O=C(NC1CC2CCCC(C1)N2CC(=O)N1CCCc2ccccc21)C1CCCCC1 (configuration not stated) | n | n | n | 14.7µM
COc1ccc(C2CC(c3cccc(Cl)c3)=NN2c2ccc(S(N)(=O)=O)cc2)cc1 (configuration not stated) | n | x | 13µM | x
CN1CCN(c2nc(-c3ccccn3)nc3ccccc23)CC1 | n | x | n | 5.9µM
CC1CCN(c2nc3ccccc3nc2C(C#N)C(=O)NC2CCCCC2)CC1 (configuration not stated) | x | n | n | n[5.75 µM]
SMILES | HCMV inh | Pf growth 48h | HCV inhibitor | Pf growth 96h
C/C(Cn1nnc([N+](=O)[O-])n1)=N\NC(=O)c1ccc(C)cc1 | n | u | u | u
O=C1C2CCCN2C(c2cccnc2)N1c1ccc(Cl)c(Cl)c1 (configuration not stated) | n | u | n | n
Cc1cccc(C)c1NC(=O)C1(N(Cc2ccco2)C(=O)c2ccccn2)CCCC1 | n | n | n | n
Nc1nonc1C(=O)NCCNS(=O)(=O)c1ccc(F)cc1 | n | n | n | 2.9µM
[O-][n+]1nc2ccccc2c2ccccc21 | u | x | n | x
O=C(c1ccc2c(c1)CCO2)N1CC2ON=C(c3c(F)cccc3Cl)C2C1 (configuration not stated) | n | x | x | x
COc1cc2oc(=O)cc(CN3CCN(c4ccccc4F)CC3)c2cc1Cl | n | x | x | x
CCc1ccc(-c2nc(SCC(=O)NCC3CCCO3)c(-c3ccc(F)cc3)[nH]2)cc1 (configuration not stated) | n | x | x | x
CC1(C)Cc2ccccc2C(NNC(=O)c2cccnc2)=N1 | -92 | n | n | u
Cc1cccc(C)c1NC(=O)CN(C)C(=O)c1cccc(S(=O)(=O)N2CCN(c3ccccc3)CC2)c1 | n | n | x | u
O=C(CCCN1CCC(O)(c2ccc(Cl)cc2)CC1)c1ccc(F)cc1 | n | 7.38µM | u | 6.57µM
CNCc1c(OCc2ccccc2F)ccc2ccccc12 | u | n | 8.9µM | n
O=C1OC(OC(=O)c2cccnc2Nc2cccc(C(F)(F)F)c2)c2ccccc21 (configuration not stated) | x | n | x | n
CCOc1ccc(C2CC(=O)Nc3nc(SCc4ccccc4C)[nH]c(=O)c32)cc1OC (configuration not stated) | -102.4 | x | x | x

Compound activity (PubChem)
